This note sets out measurements from PubChem BioAssay AID488969 (Vanderbilt High Throughput Screening Facility, 2010).

Over roughly 110,000 compounds, “z-score” has its median near -0.1; the highest 2% begin near 2. The entries come from a sample that favours the highest values as a whole. Activity calls are given as the source filed them.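 How the source made its calls: active means z-score in the third read window above 3 or below -3; inactive means the rest.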 Residues, ends and D or L forms follow the SMILES beside them. *: point of attachment. OBn = c1ccc(CO*)cc1

Metabotropic glutamate receptor 8 (Rattus norvegicus), sequence (P70579 whole entry, looked up): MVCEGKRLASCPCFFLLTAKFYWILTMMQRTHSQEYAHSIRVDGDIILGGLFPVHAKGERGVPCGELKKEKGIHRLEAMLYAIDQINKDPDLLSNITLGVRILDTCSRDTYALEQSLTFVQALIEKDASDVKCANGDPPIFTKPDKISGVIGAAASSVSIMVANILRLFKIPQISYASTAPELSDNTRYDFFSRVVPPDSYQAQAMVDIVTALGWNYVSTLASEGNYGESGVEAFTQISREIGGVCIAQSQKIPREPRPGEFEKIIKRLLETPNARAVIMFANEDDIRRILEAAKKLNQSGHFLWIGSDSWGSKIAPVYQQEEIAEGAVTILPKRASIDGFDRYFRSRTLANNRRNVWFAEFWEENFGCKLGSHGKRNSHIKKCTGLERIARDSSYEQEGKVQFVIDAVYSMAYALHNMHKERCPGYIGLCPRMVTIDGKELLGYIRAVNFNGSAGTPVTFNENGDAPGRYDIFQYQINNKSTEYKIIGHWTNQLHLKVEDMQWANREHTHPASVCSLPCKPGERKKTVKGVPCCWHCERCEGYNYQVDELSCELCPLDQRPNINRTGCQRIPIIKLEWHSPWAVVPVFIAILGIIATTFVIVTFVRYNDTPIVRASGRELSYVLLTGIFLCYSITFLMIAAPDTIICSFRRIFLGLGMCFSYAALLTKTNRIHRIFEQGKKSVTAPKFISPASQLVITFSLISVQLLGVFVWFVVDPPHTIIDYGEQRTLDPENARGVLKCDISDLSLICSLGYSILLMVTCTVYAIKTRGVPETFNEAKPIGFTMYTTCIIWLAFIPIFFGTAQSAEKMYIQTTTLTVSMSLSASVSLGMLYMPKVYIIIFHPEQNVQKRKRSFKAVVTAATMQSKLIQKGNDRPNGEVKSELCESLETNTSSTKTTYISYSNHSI

The test addresses Metabotropic glutamate receptor 8 (Rattus norvegicus) (UniProt P70579). As to the kind of experiment: rat mGluR8 modulators via GIRK flux, primary screen, cell-based, thallium flux, HTS (AID 488969). As to conditions: HEK293 rat mGluR8, GIRK (G protein-gated inwardly rectifying potassium channel) thallium flux, FluoZin2; at 10 µM; stronger effect = higher value; submaximal glutamate (EC20) added with thallium.
Turning to `COc1ccc(N/N=C(/C(N)=O)C2=NC(C)(C)Cc3ccccc32)cc1`, the z-score is -0.381.

As for `CCN(CC)CCCN1C(=O)c2oc3ccccc3c(=O)c2C1c1cc(OC)ccc1OC` (stereo not drawn), the z-score is 0.517.

In the case of `Cc1ccc(C(=O)Nc2cnc3ccccn3c2=O)cc1`, the z-score is 4.27 (active).

`Cc1ccc(NC(=O)N2CCC(C(=O)NCc3ccc(F)cc3)CC2)cc1` yielded a z-score of 2.21.

In the case of `COC(=O)C1=C(C(=O)c2ccccc2)C(c2ccc(OC)c(OC)c2)Nc2nnnn21` (stereo not drawn), the z-score is 0.0695.

Take `Cc1ccccc1NC(=O)c1nc[nH]c1C(=O)NCc1ccccc1`: the z-score was 2.57.

The compound `CCOC(=O)c1cc(-c2ccccc2)sc1NC(=O)c1ccc(OC)cc1` had a z-score of -0.199.

For the compound `CCOC(=O)c1c(CSC(=N)N)n(-c2ccc(C)cc2)c2cc(Br)c(OC(C)=O)cc12`, the z-score was 1.29.

Take `CCN(CC)S(=O)(=O)c1ccc(NC(=O)C2CCCO2)cc1` (stereo not drawn): the z-score stood at -0.205.

The compound `COc1ccc(-n2c(C)nc3cc(C(=O)NCc4ccco4)ccc32)cc1` came in with a z-score of 2.54.

As to `CN(C1CCCCC1)S(=O)(=O)c1ccc(NC(=O)C2CCCCC2)cc1`, the z-score is -0.089.

In turn, `CCOc1cc(CNCc2ccccn2)ccc1OCC(=O)NC1CCCCC1` came in with a z-score of -0.535.

Take `COc1ccccc1NC(=O)CSc1nc(O)c(Cc2ccccc2)c(=O)[nH]1`: the z-score came out at 0.381.

`O=S(=O)(Cc1ccccc1)N1CCCC(c2nc(-c3ccc(F)cc3)no2)C1` (stereo not drawn) showed a z-score of -0.449.

As for `COc1cc(C)c(NC(=S)Nc2cccc(Cl)c2)cc1OC`, the z-score worked out at 0.0992.

`COc1cccc(C(=O)OC2CCCN(C)C2)c1` (stereo not drawn) gave a z-score of -0.125.

Consider `O=C(NCc1cccs1)c1cccnc1Cl`, for which the z-score was -0.317.

Compound `Cc1ccc(S(=O)(=O)N2CCOCC2)cc1NC(=O)COC(=O)CSc1ccc(Br)cc1C` gave a z-score of -0.132.

As for `CC1CC(C)CN(C(=S)Nc2ccc(SC(F)F)cc2)C1` (stereo not drawn), the z-score was 6.63 (active).

Compound `CC(C)n1c(N2CCN(CC(=O)NCc3cccs3)CC2)nc2ccccc21` showed a z-score of -0.0505.

`COc1cc(C)c(N)cc1C(C)C`: the z-score worked out at 2.12.

For the compound `COc1ccc(Cn2c(O)c(C=Nc3ccc(OC)cc3)c3ccccc3c2=O)cc1`, the z-score is -0.178.

For the compound `O=c1[nH]c(CN2CCc3ccccc3C2)nc2ccccc12`, the z-score amounted to 0.446.

On to `Cc1ccc(CNC(=O)C2C3C=CC4(CN(Cc5cccnc5)C(=O)C24)O3)cc1` (stereo not drawn), for which the z-score is -0.0986.

In turn, `CCOC(=O)c1sc(NC(=O)COC(=O)c2ccco2)nc1C` displayed a z-score of 0.0458.

Regarding `O=C(NC(=S)Nc1ccccc1Cl)c1csnn1`, the z-score is 11.5 (active).

Regarding `CCOc1ccc2nc(NC(=O)CN3CCN(C)CC3)sc2c1`, the z-score amounted to 0.433.

In turn, `c1ccc2c(c1)c1ccccc1n2CN1CCOCC1` showed a z-score of -0.144.

Regarding `CCn1cc(C(=O)Nc2nnc(C)s2)c(=O)c2cc(F)c(N3CCN(C(=O)c4ccco4)CC3)cc21`, the z-score is -0.178.

Turning to `CC1CCc2c(sc(NS(=O)(=O)c3ccccc3)c2C(=O)OC(C)C)C1` (stereo not drawn), the z-score was 8.13 (active).

The compound `Cc1ccc2c(CC(=O)OC(C)C(=O)NCc3ccc4c(c3)OCO4)coc2c1` (stereo not drawn) returned a z-score of 2.05.

Compound `CCOC(=O)CSC1=Nc2ccccc2C2=NC(CC(=O)NCc3cccs3)C(=O)N12` (stereo not drawn) gave a z-score of 0.253.

The compound `CN1CCC(OC(=O)COc2ccc(C(C)(C)C)cc2)CC1` yielded a z-score of 0.712.

`CCn1c2ccccc2c2cc(NC(=O)C/C(C)=N/NC(=O)c3ccccc3N)ccc21` had a z-score of -0.0756.

For the compound `O=C1CC(c2cccc(F)c2)SC(N(c2ccccc2)c2ccccc2)=N1` (stereo not drawn), the z-score was -0.127.

`Cc1ccc(-c2c(C)n([O-])c3c([n+]2=O)CCC3)cc1` had a z-score of -0.263.

`CC(=O)NC(Cc1ccccc1C)C(=O)NC1CCN(c2ncccc2[N+](=O)[O-])CC1` (stereo not drawn) returned a z-score of -0.207.

The compound `CCCCn1c(-c2cccnc2)n[nH]c1=S` had a z-score of -0.106.

For `CCCCn1c(=N)n(CC(O)COc2cccc(C)c2)c2ccccc21` (stereo not drawn), the z-score was 4.52 (active).

In turn, `COc1ccc(/C=C/C(=O)NC(=S)NN2CCCCC2c2cccnc2)cc1` (stereo not drawn) returned a z-score of 0.454.

Regarding `COC(=O)c1ccc2c(=O)n(Cc3ccco3)c(SCC(=O)Nc3ccc(C)c(Cl)c3)nc2c1`, the z-score is 0.24.

The compound `CC(C)(Oc1ccc(Cl)cc1)C(=O)N1CCN(c2ccccn2)CC1` returned a z-score of -0.0555.

As for `C=C(C)C1CC=C(CN2CCC(C(=O)OCC)CC2)CC1` (stereo not drawn), the z-score worked out at 0.503.

Compound `Cc1cccc(Oc2nc(-c3ccccc3)cc(C)c2S(C)(=O)=O)c1C` gave a z-score of 0.102.

Take `CCCc1nn(C(=O)c2ccccc2)c2c1C(=O)CC(C)(C)C2`: the z-score was 0.0989.

On to `O=C(N/N=C/c1c(Cl)cccc1Cl)c1cccc(F)c1`, for which the z-score was 3.05 (active).

`CC(C)n1c(O)c(N=Nc2ccc(Cl)nn2)c2ccccc21`: the z-score was 3.42 (active).

Turning to `O=C(c1cccn(Cc2cccc(Cl)c2)c1=O)N1CCOCC1`, the z-score was 0.0735.

In turn, `O=C1CC(c2ccncc2)c2cc3c(cc2N1)OCO3` (stereo not drawn) showed a z-score of 0.106.

In turn, `CC(C)N=c1scc(-c2ccco2)n1/N=C/c1ccc(O)c(O)c1` displayed a z-score of 1.68.

`Cc1ccc(C(=O)CSc2nc3ccccc3c(=O)n2-c2ccccc2)s1` showed a z-score of 0.061.

In turn, `O=C(CCCn1c(=S)[nH]c2cc3c(cc2c1=O)OCO3)N1CCN(c2ccc(Cl)cc2)CC1` registered a z-score of -0.36.

Compound `COc1ccc(-c2noc(-c3ccccc3Cl)n2)cc1OC` yielded a z-score of -0.738.

Turning to `O=C(Nc1ncc(C(F)(F)F)cc1Cl)C1COc2ccccc2O1` (stereo not drawn), the z-score is -0.304.

`O=C(N/N=C/c1cccs1)C1COc2ccccc2O1` (stereo not drawn) registered a z-score of 0.238.

In turn, `CC(/C=N/n1c(-c2cc(C)[nH]n2)n[nH]c1=S)=C\c1ccccc1` returned a z-score of -0.302.

Turning to `COc1ccc(C(=O)Oc2ccc(/C=N/NC(=O)Cc3ccc([N+](=O)[O-])cc3)cc2)cc1`, the z-score was found to be 0.194.

Regarding `O=C(Nc1ccc2c(c1)CCC2)C1COc2ccccc2O1` (stereo not drawn), the z-score is 0.9.

For the compound `CN(C)CCNC(=O)c1cc2c(s1)-c1ccccc1OC2`, the z-score is 3.28 (active).

`CC(C)c1ccc(/C=N/Nc2ccc(C(=O)O)cc2)cc1` had a z-score of -0.222.

Turning to `COC(=O)CSc1nc2ncccc2[nH]1`, the z-score worked out at 2.69.

`COc1ccc(/C=N/NC(=O)CSc2nnc(CCCc3ccc(OC)c(C)c3)o2)cc1` came in with a z-score of -0.18.

Consider `Cc1cc(NC(=O)C(C)C)ncc1NC(=O)Cc1ccccc1`, for which the z-score came to 1.07.

In the case of `O=C(NCCCN1CCN(c2ccccc2)CC1)Nc1ccccc1C(F)(F)F`, the z-score was -0.506.

Turning to `CCSc1nc2c(sc3ccccc32)c(=O)n1C(C)C`, the z-score is 0.00726.

Compound `CC(C)OC(=O)c1c(N)sc2c1CCCC2` displayed a z-score of 2.03.

`C=CCn1c(Cc2csc(N)n2)nnc1SCC(=O)Nc1ccc(C(=O)OCC)cc1` returned a z-score of -2.2.

As to `O=C(OCC#CCSc1nnc(-c2ccncc2)o1)c1cccs1`, the z-score is -0.0957.

For `O=C(CCN1C(=O)c2ccccc2S1(=O)=O)N1CCN(c2ccccc2)CC1`, the z-score is -0.363.

For `CN(C)CCCN1C(=O)C(=O)/C(=C(/O)c2ccncc2)C1c1cccc(Br)c1` (stereo not drawn), the z-score was -0.318.

`Cc1ccc(C2=[N+]([O-])C3(CCCCC3=O)N(O)C2(C)C)cc1` (stereo not drawn): the z-score is 0.0871.

In turn, `Cc1noc(C)c1C(=O)N1CCN(CCc2ccccc2)CC1` yielded a z-score of -0.189.

`CCn1c(SCC(=O)c2cc(C)n(C)c2C)nnc1-c1ccccc1` had a z-score of 0.0656.

Compound `O=C(O)C1CCN(C(=O)c2ccc(Cl)cc2)CC1` displayed a z-score of 0.000989.

The compound `O=C(NC(=S)N1CCN(c2ccc(Cl)cc2[N+](=O)[O-])CC1)c1ccco1` had a z-score of 2.99.

Compound `Cc1cc(C)n(C(=O)CNC(=O)C(c2ccccc2)c2ccccc2)n1` registered a z-score of -0.473.

Regarding `CC(=O)Nc1cccc2c1C(=O)N(c1ccc(C)cc1)C2=O`, the z-score was 0.845.

`O=C(OCc1ccc([N+](=O)[O-])cc1)C1CCN(S(=O)(=O)c2ccccc2)CC1` yielded a z-score of -0.136.

In the case of `Cc1ccc(NC(=S)N2CCOCC2)cc1`, the z-score is -0.0267.

`CC1=C(Sc2ccccn2)C(=O)NC(C)(C)C1` showed a z-score of 0.338.

The compound `Cc1ccc(C2CC2c2n[nH]c(=S)n2-c2ccc(C)cc2)cc1` (stereo not drawn) registered a z-score of 2.34.

On to `CCOc1ccc2oc(-c3ccccc3)c(C(=O)N3CCN(CCO)CC3)c2c1`, for which the z-score amounted to -0.457.

`CC(=O)c1ccc(Sc2ccc(C(C)=O)cc2)cc1` gave a z-score of -0.316.

As for `O=C(Nc1nnc(-c2ccccc2)o1)C1CCCCC1`, the z-score stood at 0.0922.

As to `CC(=O)Oc1ccc(N(C(C)=O)S(=O)(=O)c2cccs2)c2ccccc12`, the z-score is 4.9 (active).

Turning to `Clc1ncnc2scc(C3COc4ccccc4O3)c12` (stereo not drawn), the z-score is -0.228.

The compound `CCc1ccc(NC(=O)c2cc(C)on2)cc1` gave a z-score of -0.546.

The compound `O=C(C1CCN(S(=O)(=O)c2cccc3cccnc23)CC1)N1CCn2c1nc1ccccc12` had a z-score of -0.522.

In turn, `CC(=O)NS(=O)(=O)c1ccc(NC(=O)COc2ccc(C(=O)c3ccccc3)cc2)cc1` returned a z-score of 0.359.

In the case of `CCN(CC)S(=O)(=O)c1cc(NC(=O)Cn2cnc3ccccc3c2=O)ccc1C`, the z-score is 3.32 (active).

In turn, `Cn1c(SCc2ccc(Br)cc2)nnc1-c1ccncc1` yielded a z-score of -0.143.

`COc1cccc(C2C(C(C)=O)=C(O)C(=O)N2CCc2c[nH]c3ccccc23)c1` (stereo not drawn) showed a z-score of -0.32.

As for `CCC(C)C(N)C(=O)NC(CCC(=O)OCc1ccccc1)C(N)=O` (stereo not drawn) (H-Ile-Glu(OBn)-NH2; configuration not given here), the z-score is 0.0296.

As for `CCCCOC(=O)n1c(=S)oc2cc(Cl)ccc21`, the z-score was -0.00789.

The compound `Nc1ccccc1C(=O)NNc1ncc(C(F)(F)F)cc1Cl` registered a z-score of 0.251.

Regarding `CC1CCCCC1NC(=S)NC(=O)c1ccccc1Br` (stereo not drawn), the z-score is 0.799.

Take `CN(C)CCNc1nc2c(c(=O)[nH]c(=O)n2C)n1CCCc1ccccc1`: the z-score is 3.35 (active).

Regarding `CCOC(=O)CSc1n[nH]c(NC(=O)c2ccccc2)n1`, the z-score is 0.788.

In the case of `O=C(NNC(=S)NC(=O)c1cccs1)c1ccc(NC(=O)c2ccccc2)cc1`, the z-score is -0.0903.

Take `O=C(CCn1c(=O)sc2ccccc21)Nc1ccon1`: the z-score was -0.246.

Consider `CS(=O)(=O)N(CC(=O)Nc1ccccc1)Cc1ccc(Cl)cc1`, for which the z-score was determined as 0.264.

As for `COC(=O)C1=NN(C(=O)c2ccc(Cl)cc2)C(O)(c2ccccc2)C1` (stereo not drawn), the z-score is 11.5 (active).

`CCc1ccc(/C=N/NC(=S)NCCc2ccccc2)cc1`: the z-score is 0.0899.

The compound `COc1ccc(C(=O)N/N=C/c2cccc3cccnc23)cc1` registered a z-score of -0.417.

`Cc1ccc(NC(=O)c2nccnc2C(=O)O)cc1C`: the z-score is -0.208.

Consider `Cc1ccc(C)n1NC(=O)c1ccc(Cl)cc1Cl`, for which the z-score came out at 0.557.

In the case of `CN(Cc1ccccc1)C(=O)CCn1c(=O)oc2ccccc21`, the z-score came out at 2.02.

In turn, `Fc1cccc(F)c1CSc1nc2ccccc2[nH]1` had a z-score of -0.786.
